Measured values published in PubChem BioAssay AID1851 (National Center for Advancing Translational Sciences (NCATS), 2009).
Among all 16,000 compounds or so, about 5,700 (36%) were called active. Another 24% or so got no clear call; they are omitted. This is one part of the list. Unmarked numbers belong to inactive results. The call rests on the fitted dose curve; in most records, active means well fitted curve in the direction sought with a large enough effect; inconclusive means small, poorly fitted or top-dose-only effect, or effect the other way; inactive means no such curve, though single readings can be large or run the other way.

biological target: Cytochrome P450 1A2 (Homo sapiens) (UniProt P05177); test: Cytochrome panel assay with activity outcomes; conditions: recombinant CYP, pro-luciferin dealkylation, luminescence, p450-cyp1a2; series mostly up to 57.1 µM; activity, negative = inhibition: at the top concentration
Sequence (P05177 whole entry, looked up): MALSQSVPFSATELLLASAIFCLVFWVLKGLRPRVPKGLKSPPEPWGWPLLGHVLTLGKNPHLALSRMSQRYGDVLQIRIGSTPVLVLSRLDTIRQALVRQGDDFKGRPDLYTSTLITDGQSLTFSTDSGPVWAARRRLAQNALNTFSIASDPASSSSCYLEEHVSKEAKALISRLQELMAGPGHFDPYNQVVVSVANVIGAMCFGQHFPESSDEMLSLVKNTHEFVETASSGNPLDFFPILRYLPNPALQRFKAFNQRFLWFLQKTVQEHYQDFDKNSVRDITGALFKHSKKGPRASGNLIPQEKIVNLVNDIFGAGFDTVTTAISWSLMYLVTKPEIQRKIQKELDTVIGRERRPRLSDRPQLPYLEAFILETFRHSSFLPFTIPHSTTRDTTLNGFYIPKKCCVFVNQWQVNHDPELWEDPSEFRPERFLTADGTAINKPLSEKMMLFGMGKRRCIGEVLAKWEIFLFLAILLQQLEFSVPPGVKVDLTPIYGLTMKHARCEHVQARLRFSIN
On the % scale 0 is the no-effect control and ±100 the full control effect.

| SMILES | AC50 | activity, negative = inhibition |
| --- | --- | --- |
| CCOc1ccccc1Oc1coc2cc(OC)ccc2c1=O | 5010 nM (active) |  |
| NC(N)=N[C@H](CCC(=O)O)C(=O)O |  | -0.3% |
| CC[C@H](C)[C@@H]1O[C@]2(CC[C@@H]1C)C[C@H]1C[C@H](CC=C(C)[C@@H](O[C@H]3C[C@H](OC)[C@H](O[C@H]4C[C@H](OC)[C@H](O)[C@H](C)O4)[C@H](C)O3)[C@@H](C)C=CC=C3CO[C@@H]4[C@@H](O)C(C)=C[C@H](C(=O)O1)[C@@]34O)O2 |  | -8.74% |
| Cn1c(SCc2nc3ccccc3n2CCO)nc2ccccc21 | 10000 nM (active) |  |
| CS(=O)(=O)c1cnc2c(-c3ccc(F)cc3)cnn2c1N | 3550 nM (active) |  |
| Cc1cc(C)c2c(-n3cccc3)nn(CC#N)c2n1 | 2510 nM (active) |  |
| Oc1ccc(OCc2ccccc2)cc1 | 1580 nM (active) |  |
| CN(C)Cc1ccccc1-c1nc(N(C)C)c2ccccc2n1 | 1260 nM (active) |  |
| Cc1ccc2nc(N3CCN(S(=O)(=O)c4ccc5c(c4)OCCO5)CC3)c(C#N)cc2c1 |  | -24.7% |
| CC(=O)NCCNc1nc(-c2cccc(NS(C)(=O)=O)c2)nc2ccccc12 | 15800 nM (active) |  |
| O=C(Cc1ccccc1)NC(=S)Nc1cc(C(F)(F)F)ccc1Cl | 2000 nM (active) |  |
| Cc1nc(SCC(=O)c2ccc(F)cc2)c([N+](=O)[O-])[nH]1 | 6310 nM (active) |  |
| Cc1noc(C)c1-c1nc(Nc2ccccc2)c2ccccc2n1 | 251 nM (active) |  |
| CCCc1nnc(SCC(=O)N2CCCCC2)n1CCCOC |  | -23.7% |
| Nc1ccc(S(=O)(=O)Nc2ncccn2)cc1 |  | -0.15% [at 25.6 µM] |
| CCOC(=O)c1sc2nc3c(cc2c1N)COC(C)(CC)C3 (centres undefined) | 25100 nM (active) |  |
| COc1ccc(CNc2ncnc3ccc(-c4ccc(N(C)C)cc4)cc23)c(OC)c1 | 2510 nM (active) |  |
| CN1C(=O)OC(C)(C)C1=O |  | -1.91% [at 25.6 µM] |
| CCCn1c(C)nc2c(c1=O)c1nc3ccccc3nc1n2CCC1=CCCCC1 | 25100 nM (active) |  |
| CCOC(=O)/C(C#N)=C\c1ccc(OCC(=O)Nc2ccc(C)cc2C)c(OC)c1 |  | -9.06% |
| CCCCNC(=S)NNC(=O)c1csc2c1CCC(C)C2 (centres undefined) | 14100 nM (active) |  |
| Cc1cccc[n+]1CC(=O)Nc1ccc([N+](=O)[O-])cc1Cl |  | -0.914% |
| Cc1cc(C(F)(F)F)n2nc(-c3cnn(C)c3C(F)(F)F)cc2n1 | 1120 nM (active) |  |
| O=S(=O)(NCc1cccnc1)c1ccc(Cl)nc1 |  | -6.12% |

| SMILES | AC50 | activity, negative = inhibition |
| --- | --- | --- |
| Cc1ccc(NC(=O)c2cc(N3C(=O)C4CC=CCC4C3=O)ccc2N2CCOCC2)cc1Cl (centres undefined) | 6310 nM (active) |  |
| COCCNc1nc(-c2ccccc2C)nc2ccccc12 | 1260 nM (active) |  |
| Cc1ccc2nc(NC(=O)CSc3nc4c(c(=O)n3C)SC(C)C4)sc2c1 (centres undefined) | 5010 nM (active) |  |
| Cc1nn(-c2ccccc2)c(N2CCCCC2)c1/C=N/O | 1580 nM (active) |  |
| O=C(N/N=C/c1ccc(Cl)cc1)Nc1ccccc1 | 10000 nM (active) |  |
| CC(=O)c1c(C(C)=O)c(C)n(NC(=O)c2ccncc2)c1C |  | 8.59% |
| Cc1cc(N2CCN(c3nc4ccccc4s3)CC2)n2ncnc2n1 | 15800 nM (active) |  |
| CC(=O)N1CC2(CC2)CC1c1ccccc1 (centres undefined) |  | 14.3% |
| Cn1c(C(F)(F)F)nc2c(=O)oc3ccccc3c21 | 158 nM (active) |  |
| Cc1noc(C)c1-c1ccc2ncnc(N(C)C)c2c1 | 631 nM (active) |  |
| CC(=O)Nc1ccc(OCC(O)Cn2c3ccccc3c3ccccc32)c(C)c1 (centres undefined) | 2820 nM (active) |  |
| CCN(CC)C(=O)COc1ccc(S(=O)(=O)N2CCOCC2)cc1 |  | 2.65% |
| O=C(COc1ccc(Br)cc1)N1CCC(c2ccccc2)C1 (centres undefined) | 3160 nM (active) |  |
| O=C(NCCCN1CCc2ccccc2C1)C1CCN(S(=O)(=O)N2CCCC2)CC1 |  | 3.7% |
| c1ccc2c(c1)C(=Nc1ccc(N=C3c4ccccc4-c4ccccc43)cc1)c1ccccc1-2 |  | -19.6% [at 2.29 µM] |
| COc1cccc(/C=N/NC(=O)C(=O)NCc2cccnc2)c1 |  | -12.7% |
| COC(=O)CSc1ccc(C#N)c(SCC(=O)OC)c1 | 25100 nM (active) |  |
| C[C@H](NC(=O)c1ccc(Cl)c(Cl)c1)c1ccc(-c2ccccc2)cc1 | 631 nM (active) |  |
| c1cncc(-c2ccc3ncnc(NC4CCNCC4)c3c2)c1 | 12600 nM (active) |  |
| COc1cccc(-c2nccc(NCc3cccs3)n2)c1 | 200 nM (active) |  |
| O=C(O)[C@@H](O)[C@@H](O)[C@@H](O[C@H]1O[C@@H](CO)[C@@H](O)[C@@H](O)[C@@H]1O)[C@@H](O)CO |  | -1.8% [at 25.6 µM] |
| CC(C)C(=O)NCCCc1ccccc1 |  | -15.1% |
| CO/N=C\[C@@H](NS(=O)(=O)c1ccc(C)cc1)[C@H](C)/C=C\CC(=O)OC |  | -9.25% [at 11.4 µM] |
| COCCNC(=O)CSc1nc2cc(OC)c(OC)cc2c(=O)n1Cc1ccco1 |  | -14.6% |

| SMILES | AC50 | activity, negative = inhibition |
| --- | --- | --- |
| COc1ccc(COC(=O)N/N=C2/C[C@@H](O)[C@@H](O)[C@@H]3[C@@H]4C(=O)N(c5cccc(Oc6ccccc6)c5)C(=O)[C@H]4CC[C@@H]23)cc1 |  | -36.2% [at 11.4 µM] |
| O=C(O)c1cc(=O)c2c(OCC(O)COc3cccc4oc(C(=O)O)cc(=O)c34)cccc2o1 |  | 3.24% [at 25.6 µM] |
| O=C(Nc1cc(Sc2ccccn2)cc([N+](=O)[O-])c1)c1ccc([N+](=O)[O-])cc1 | 3160 nM (active) |  |
| COc1ccccc1-c1cncnc1NCc1cccs1 | 3160 nM (active) |  |
| COc1ccc(CCn2c(C)cc(C(=O)CSc3nc(N)cc(=O)[nH]3)c2C)cc1 |  | -28.1% |
| C/C(CCN1CCc2nc(-c3ccccc3)c(-c3ccccc3)cc2C1)=N\OC[C@@H](C)[C@H](OCc1ccccc1)C(C)C |  | -4.9% [at 11.4 µM] |
| CC1(C)CC(=O)C(CCC(=O)c2ccccc2)C(C)(C)N1 (centres undefined) |  | -7.19% |
| C[C@H]1CC(C)(C)C[C@@](OCCN2CCCCC2)(c2ccccc2)C1 |  | 0.209% [at 11.4 µM] |
| COc1ccc2[nH]cc(CCNc3cc(-c4ccccc4C(F)(F)F)ncn3)c2c1 | 10000 nM (active) |  |
| Nc1ccn([C@H]2O[C@@H](COP(=O)(O)O)[C@@H](O)[C@H]2O)c(=O)n1 |  | -23.3% [at 11.4 µM] |
| COc1ccc(C(=O)COC(=O)c2ccc(NC(=O)c3ccccc3)cc2)cc1 |  | 2.4% |
| COCC(=O)N1CCC2(CC1)CCN(C(=O)Nc1cccc(F)c1)CC2 |  | 1.84% |
| CS(=O)(=O)N(CC(=O)Nc1c(F)cccc1F)c1ccc(C23CC4CC(CC(C4)C2)C3)cc1 |  | -15.3% |
| NCC[C@H](N)C(=O)O |  | -8.87% [at 2.29 µM] |
| COc1ccc(F)cc1S(=O)(=O)NC(Cc1ccccc1)C(N)=O (centres undefined) |  | -11.3% |
| CC(=O)N1CCC2(CC1)CN(c1ccccn1)C2 |  | 6.5% |
| CC(=O)c1cc2c(cc1NC(=O)c1c(-c3ccccc3)noc1C)OCO2 | 2240 nM (active) |  |
| COc1ccc2[nH]cc(CCNc3cc(-c4cccc(C#N)c4)ncn3)c2c1 | 794 nM (active) |  |
| COc1ccc(OCc2nnc(SCC(=O)N3c4ccccc4Sc4ccc(Cl)cc43)o2)cc1 |  | -0.153% |
| CCCSc1nc(NCc2ccco2)c2c3c(sc2n1)COC(C)(C)C3 | 794 nM (active) |  |
| N#CCCn1c(=O)c(-c2ccc(F)cc2)nc2cnc(OCc3ccccc3)nc21 | 1580 nM (active) |  |
| CNc1nc(-c2ccccc2C)nc2ccccc12 | 501 nM (active) |  |
| COCCCNC(=O)/C=C/c1ccc(Cl)cc1 | 7080 nM (active) |  |
| Nc1ccc(N=Nc2ccc(-c3ccc(O)cc3)cc2)c2ccc(S(=O)(=O)O)cc12 |  | -17.8% [at 2.29 µM] |

| SMILES | AC50 | activity, negative = inhibition |
| --- | --- | --- |
| COc1cc(/C=C\c2ccc(OC)cc2OC)cc(OC)c1 | 794 nM (active) |  |
| CN(C)Cc1ccccc1-c1ccc2ncnc(NCc3ccccc3)c2c1 | 15800 nM (active) |  |
| CCOc1cc(C)c(S(=O)(=O)Nc2ccc3cn[nH]c3c2)cc1C | 178 nM (active) |  |
| Cc1cccc(-c2nsc(SCC(=O)Nc3nccs3)n2)c1 | 251 nM (active) |  |
| CCCCNC(=S)NNC(=O)CCn1nc(C)c(Br)c1C | 14100 nM (active) |  |
| CN(CCCNC(=O)c1cccn2c(=O)c3ccccc3nc12)Cc1ccccc1 | 14100 nM (active) |  |
| CCN1C(=O)CC(N2CCN(CC(=O)NC(C)C)CC2)C1=O (centres undefined) |  | 6.61% |
| Cc1ccc(OC(=O)c2oc3ccc(F)cc3c2C)c(C)c1 | 2510 nM (active) |  |
| COC(=O)[C@H](C)NC(=O)[C@@H](C)CO |  | -7.75% [at 11.4 µM] |
| O=C(Nc1cccc(F)c1)N1CC[C@@]2(CCCN(C(=O)c3cnccn3)C2)C1 |  | -11.2% |
| CCC(=O)O[C@@H]1[C@H](C)O[C@H](O[C@H]2[C@@H](N(C)C)[C@H](O)[C@@H](O[C@@H]3[C@@H](CC=O)C[C@@H](C)[C@@H](O)/C=C\C=C/C[C@@H](C)OC(=O)C[C@@H](OC(=O)CC)[C@H]3OC)O[C@H]2C)C[C@]1(C)O |  | -13.6% [at 25.6 µM] |
| Cc1noc(C)c1C(=O)N1CCC2(CCN(C(=O)Nc3ccccc3)CC2)CC1 |  | -8.72% |
| Cc1cccc(C)c1NC(=O)CCN1C(=O)C2C3CCC(C3)C2C1=O (centres undefined) |  | 1.26% |
| O=C(N/N=C/c1ccc(Cl)cc1Cl)c1cccc(F)c1 | 1780 nM (active) |  |
| O=c1[nH]n(-c2cccc(Cl)c2)c2ncccc12 | 5010 nM (active) |  |
| CO[C@@H]1COC(=O)[C@@H](CCSC)NC(=O)C/C=C\[C@@H](C)COC(=O)CCC[C@H]1C |  | 0.608% [at 11.4 µM] |
| Cc1nc(NS(=O)(=O)c2ccccc2C)c2c3c(sc2n1)CCC3 | 3160 nM (active) |  |
| Cn1cc(-c2nc3cncnc3n(-c3ccccc3)c2=O)c2ccccc21 | 1580 nM (active) |  |
| C=CCn1c(SCc2ccc3c(c2)OCO3)nc2scc(-c3ccco3)c2c1=O | 2510 nM (active) |  |
| Nc1nc(N)c2nn(-c3ccc(C(=O)O)cc3)nc2n1 |  | -13.4% [at 2.29 µM] |
| NCCSS(=O)(=O)CCN |  | -17.1% [at 2.29 µM] |
| COc1ccc(C(=O)N2CCC3(CCCN(Cc4ccccc4)C3)CC2)cc1 |  | 7.68% |
